Compounds with a hit are over-represented: about 3% of the library has one in this group of screens.
SENP8 block-1: blocks the human protease SENP8. inhibition, % at 10 µM. purified SENP8, Z-RLRGG-aminoluciferin cleavage, luminescence. 330,000 compounds, 1.2% hits; in the data active = inhibition above about 50%
Target sequence (Q96LD8 whole entry, looked up): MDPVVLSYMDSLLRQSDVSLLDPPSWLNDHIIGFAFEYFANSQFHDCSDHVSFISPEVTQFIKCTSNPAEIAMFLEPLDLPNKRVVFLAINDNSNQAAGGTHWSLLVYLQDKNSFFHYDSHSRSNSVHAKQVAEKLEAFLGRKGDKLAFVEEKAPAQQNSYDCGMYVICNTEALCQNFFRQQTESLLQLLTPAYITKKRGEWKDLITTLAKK
SENP7 block: inhibitors of human SENP7 protease; recombinant SENP7, Z-RLRGG-aminoluciferin luminescence, 40 min; inhibition, % at 5 µM; 330,000 compounds, 1.5% hits;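 active = inhibition above about 50% at the single test dose, limit read from the data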;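 also: plate controls were DMSO with enzyme for no effect and no enzyme buffer wells for full effect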
Target sequence (Q9BQF6 706-1050 limits assumed): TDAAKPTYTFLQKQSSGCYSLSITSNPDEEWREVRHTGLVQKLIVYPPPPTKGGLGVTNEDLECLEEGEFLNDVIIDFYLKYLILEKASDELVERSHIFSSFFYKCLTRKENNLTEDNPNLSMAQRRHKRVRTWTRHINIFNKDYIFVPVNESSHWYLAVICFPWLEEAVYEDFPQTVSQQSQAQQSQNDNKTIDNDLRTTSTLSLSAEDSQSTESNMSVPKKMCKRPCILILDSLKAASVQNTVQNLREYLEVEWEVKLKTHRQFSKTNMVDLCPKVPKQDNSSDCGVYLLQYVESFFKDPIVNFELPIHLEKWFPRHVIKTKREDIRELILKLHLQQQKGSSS
TRAIL sens C8: caspase-8 TRAIL sensitization; NB7+C8 cells + TRAIL, ATPlite viability luminescence; inhibition (viability loss, TRAIL sensitization), % at 10 µM; 360,000 compounds, 1% hits; AID 624354;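 active = compounds causing at least 50% loss of cell viability in the single-dose screen, relative to plate controls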
PPC-1+TRAIL kill: PPC-1 cancer cell killing with TRAIL present; PPC-1 cells + TRAIL, ATPLite viability luminescence; cell killing (% activity), % at 4 µM or 5 µM; 220,000 compounds, 0.41% hits; AID 1443;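 active = cell killing above 50% in the first pass at 4 µM, then a duplicate retest at 5 µM averaging 50% or more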;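 also: plate controls were cells with TRAIL plus DMSO for no effect and medium-only wells lacking cells for full effect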
SENP8 block-2: SENP8 (human) protease inhibition; recombinant SENP8, Nedd8 substrate fluorescence; inhibition, % at 20 µM; 360,000 compounds, 0.64% hits; AID 602440; in the data active = inhibition mostly above about 40%, no sharp cut-off; inactive = mostly below about 27%
SENP6 inh: inhibitors of human SENP6 protease | Q9GZR1 | Recombinant SENP6 catalytic domain, aminoluciferin luminescence | inhibition, % at 10 µM | 330,000 compounds, 1.8% hits | AID 2599;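 active = inhibition above about 50% at the single tested dose, limit read from the data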;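 also: plate controls were DMSO wells with enzyme for no effect and DMSO wells lacking enzyme for full effect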
SENP8 conf: SENP8 (human) inhibition, single concentration confirmation | inhibition, % at 25 µM | shares compounds with SENP8 block-2 | 1,400 compounds, 15% hits | purified SENP8, Nedd8-AMC/pro-Nedd8 cleavage fluorescence, 30 min | AID 624319; in the data active = inhibition mostly above about 39%, no sharp cut-off; inactive = mostly below about 34%
Starred values were filed as active, the others as inactive; · = no result given.

SMILES | SENP8 block-1 | SENP7 block | TRAIL sens C8 | PPC-1+TRAIL kill | SENP8 block-2 | SENP6 inh | SENP8 conf
O=C(c1cccs1)N1CCCc2ccccc21 | -4 | 2 | -9 | -17 | 9 | -13 | ·
Cc1noc(C)c1CSCC(=O)Nc1nc2ccc(F)cc2s1 | -13 | 9 | 3 | · | -21 | -10 | ·
CC1=NN(c2ccc(C(F)(F)F)cn2)C(=O)C1 | 8 | 12 | 17 | -2 | 75* | 15 | 58*
CCCN(C)C[C@H]1OCc2cnnn2CCCC(=O)N([C@H](C)CO)C[C@@H]1C | · | · | -3 | · | 12 | · | ·
CC(C)n1c(-c2ccc(N(C)C)cc2)nc2ccccc21 | 6 | -10 | 42 | 14 | -493 | 10 | ·
Cc1ccccc1Nc1cccc2nonc12 | -6 | 2 | 3 | 14 | 45* | 1 | 34
COc1ccccc1NC(=O)CSC(N)=O | -4 | -4 | 2 | -16 | 46* | -10 | 17
CC(C)NC(=O)c1ccc(CN2CCc3ccccc3C2)cc1 | 8 | 2 | -6 | · | 44* | -8 | 7
c1ccc2c(C3=NNC(=NC4CCCCC4)SC3)c[nH]c2c1 | -10 | 5 | 3 | -1 | -4 | 5 | ·
Cc1[nH][nH]c(=O)c1C(c1c(C)[nH][nH]c1=O)c1cn(Cc2ccc(Cl)c(Cl)c2)c2ccccc12 | · | · | -3 | 14 | 73* | · | 68*
CC(=O)N(C)c1ccc(N=Nc2c(C)[nH]n(-c3ccccc3)c2=O)cc1 | -1 | -3 | 6 | · | 30 | 9 | ·
Cc1cc(C)c(S(=O)(=O)Nc2nccs2)c(C)c1 | 2 | -9 | -4 | · | 9 | 2 | ·
COc1cccc(C2=NOC(C(=O)N3CCc4ccccc4C3)C2)c1 (stereo not given) | -1 | 5 | 7 | · | 51* | 8 | 61*
CCc1cccc(OCCOC(=O)CNS(=O)(=O)c2ccc(NC(C)=O)cc2)c1 | -1 | 2 | 0 | · | 10 | -13 | ·
N#C/C(=C\c1ccc(OCc2ccc(Cl)cc2)cc1)C(=O)Nc1cccc(C(=O)O)c1 | -4 | -10 | 18 | · | 13 | -6 | ·
CCOC(=O)c1ccc(NC(=O)CN2CCc3ccccc3C2)cc1 | -4 | -4 | 8 | 22 | 49* | 11 | 47*
Cn1cnc2nc[nH]c2c1=O | · | · | 3 | · | 58* | · | 12
COc1ccc(C)c2sc(N(CCN(C)C)C(=O)/C=C/c3cccs3)nc12 | -9 | 12 | -2 | · | -11 | -13 | ·
Cc1ccc(C)c(Nc2c([N+](=O)[O-])ccc3nonc23)c1 | -8 | -15 | -8 | · | 45* | -12 | 18
[O-]/C(=C(\C(=S)NCc1ccco1)[n+]1ccccc1)c1ccccc1Br | 2 | 10 | 7 | 12 | 42* | 7 | 33
Nn1cnnc1N/N=C/c1ccc(F)cc1 | 3 | 6 | 0 | · | 14 | 14 | ·
CNC(=O)c1csc(-c2cccs2)n1 | -22 | -6 | -9 | 3 | 5 | -10 | ·
COC(=O)Cc1nnc(NC(=O)c2ccccc2)s1 | -1 | -6 | 5 | 14 | 14 | -19 | ·
Cc1c(C(=S)Nc2ccccc2)cnn1-c1ccc([N+](=O)[O-])cc1 | -7 | -5 | -1 | 7 | 40* | -30 | 0
CN(Cc1ccccc1)C(=O)COc1cccnc1[N+](=O)[O-] | 1 | -6 | 1 | · | 10 | 12 | ·
SMILES | SENP8 block-1 | SENP7 block | TRAIL sens C8 | PPC-1+TRAIL kill | SENP8 block-2 | SENP6 inh | SENP8 conf
Cc1cc(C)cc(C(=O)NCC(=O)OCC(=O)c2cc(C)n(CC(F)(F)F)c2C)c1 | -2 | 7 | 0 | 16 | -3 | 1 | ·
O=C1CSC(=S)N1N1C(=O)c2cccc([N+](=O)[O-])c2C1=O | 10 | 0 | · | 16 | · | 11 | ·
O=C1C=C(c2cccc(CO)c2)C[C@@H](c2ccc(Cl)cc2)C1 | 3 | 8 | -2 | · | -5 | 2 | ·
CCC(=O)N(CCC(Cc1ccccc1)c1ccc2c(c1)OCO2)Cc1ccccc1F (stereo not given) | 8 | 2 | 9 | 24 | 40* | 7 | 14
c1ccc(CN(Cc2cccs2)C(c2cccs2)c2nnnn2C2CCCC2)cc1 (stereo not given) | -6 | -2 | 18 | -3 | 43* | -2 | 12
Cc1nn(Cc2ccc(Cl)cc2Cl)c(C)c1NC(=O)Cn1nc([N+](=O)[O-])c(Cl)c1C | -2 | 6 | 23 | 38 | 54* | -2 | 8
COc1ccc(NC(=O)c2ccccc2NC(=O)c2cccs2)cc1 | -8 | -3 | 2 | · | 12 | -12 | ·
NCCNc1ccc(C(=O)N2c3ccccc3Sc3ccccc32)cc1[N+](=O)[O-] | -18 | 0 | 10 | · | 52* | -21 | 21
CN1CCN(C(=O)c2c(NC(=O)c3ccco3)sc3c2CCC(C(C)(C)C)C3)CC1 (stereo not given) | -2 | -3 | -11 | 14 | -42 | -1 | ·
O=C(c1cc2c(s1)CCCC2)N1CCN(CCO)CC1 | -11 | -1 | 13 | · | 15 | -8 | ·
C=CCOC(=O)C1=C(C)NC(SCC(N)=O)=C(C#N)C1c1cccs1 (stereo not given) | -3 | 9 | 9 | 29 | -58 | -14 | ·
N#Cc1cnn2ccn(C3OC(CO)C(O)C3O)c12 (stereo not given) | 0 | 3 | -30 | 14 | 12 | -2 | ·
CC(C)C[C@H](N)C(=O)N1CCC(C(=O)N[C@H](C(=O)NC(C)c2ccccc2)C(C)C)CC1 (stereo not given in full) | 4 | -8 | 11 | · | 42* | 7 | 11
O=[N+]([O-])c1c(Nc2ccccc2O)cc(Cl)c2nonc12 | -4 | -5 | 71* | · | 42* | 12 | 12
O=C(c1cc([N+](=O)[O-])cc([N+](=O)[O-])c1)N1CCN(Cc2ccc3c(c2)OCO3)CC1 | 6 | 2 | 1 | -20 | 50* | 28 | 20
CCC(=O)c1ccc(OCc2cn(CC(=O)c3ccc(O)cc3)nn2)cc1 | · | · | -3 | · | 32* | · | 41*
COC(=O)CCCC1=CC2=CC(=O)C(C)(OC(=O)c3cccs3)C(=O)C2=CN1C1CCCC1 (stereo not given) | 9 | 3 | -20 | 5 | 46* | 7 | 49*
CSc1nnc(C)c(/C=C/NOCc2ccc(Cl)cc2)n1 | 3 | 7 | -7 | 14 | 44* | 25 | 40
COC(=O)c1ccc2c(c1)c(-c1ccccc1)c(-c1ccccc1)n2C | · | -4 | 16 | · | -388 | · | ·
